# This excerpt belongs to a sample that is enriched for the strongest signals.
# B1: MD-2 (Homo sapiens) (protein)
# chain: MLPFLFFSTLFSSIFTEAQKQYWVCNSSDASISYTYCDKMQYPISINVNPCIELKGSKGLLHIFYIPRRDLKQLYFNLYITVNTMNLPKRKEVICRGSDDDYSFCRALKGETVNTTISFSFKGIKFSKGKYKCVVEAISGSPEEMLFCLEFVILHQPNSN
# B2: RegIIIgamma (Mus musculus), O09049 (protein)
# chain: MLPRITITIMSWMLLSCLMLLSQVQGEVAKKDAPSSRSSCPKGSRAYGSYCYALFSVSKNWYDADMACQKRPSGHLVSVLSGAEASFLSSMIKSSGNSGQYVWIGLHDPTLGYEPNRGGWEWSNADVMNYINWETNPSSSSGNHCGTLSRASGFLKWRENYCNLELPYVCKFKA
# Tests used:
# Assay in all cases: glycan array binding signal (z-score within array); higher = stronger binding
# Conditions in all cases: glycan notation: IUPAC condensed, linker removed
# [1] = target: Fuc(a1-2)Gal(b1-4)GlcNAc(b1-3)Gal(b1-4)GlcNAc(b1-3)Gal(b1-4)GlcNAc
# How it was run: (§1)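 Glycan array data were curated from 3228 arrays in the Consortium for Functional Glycomics database and kept only where the protein sequence was available. Glycan names were converted to IUPAC-condensed notation, and columns mapping to the same glycan were averaged. The binding signal is a within-array Z-score, averaged across arrays of the same protein sequence at different concentrations or buffers and across linkers. Negative Z-scores can be read as non-binding.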
# [2] = target: Fuc(a1-3)[Gal(b1-4)]GlcNAc(b1-4)Gal(b1-4)[Fuc(a1-3)]GlcNAc(b1-4)Gal(b1-4)[Fuc(a1-3)]GlcNAc
# How it was run: as §1
# [3] = target: Gal(b1-4)GlcNAc(b1-3)[GlcNAc(b1-6)]Gal(b1-4)GlcNAc
# How it was run: as §1
# [4] = target: Gal3S(b1-3)GalNAc
# How it was run: as §1
# [5] = target: Gal3S4S(b1-4)GlcNAc
# How it was run: as §1
# [6] = target: Gal3S6S(b1-4)GlcNAc6S
# How it was run: as §1
# [7] = target: Gal6S(b1-4)Glc6S
# How it was run: as §1
# [8] = target: GalNAc(b1-3)Gal
# How it was run: as §1
# [9] = target: GlcNAc(a1-6)Gal(b1-4)GlcNAc
# How it was run: as §1
# [10] = target: GlcNAc(b1-2)Man(a1-3)[GlcNAc(b1-2)Man(a1-6)]Man(b1-4)GlcNAc(b1-4)GlcNAc
# How it was run: as §1
# [11] = target: GlcNAc(b1-3)Gal(b1-3)GalNAc
# How it was run: as §1
# [12] = target: GlcNAc(b1-4)GlcNAc(b1-4)GlcNAc(b1-4)GlcNAc(b1-4)GlcNAc
# How it was run: as §1
# [13] = target: GlcNAc(b1-4)GlcNAc(b1-4)GlcNAc(b1-4)GlcNAc(b1-4)GlcNAc(b1-4)GlcNAc
# How it was run: as §1
# [14] = target: Man(a1-2)Man(a1-3)Man
# How it was run: as §1
# [15] = target: Man(a1-3)[Man(a1-6)]Man(a1-6)[Man(a1-3)]Man(b1-4)GlcNAc(b1-4)GlcNAc
# How it was run: as §1
# [16] = target: Man(a1-6)Man
# How it was run: as §1
# [17] = target: Neu5Ac(a2-3)Gal(b1-4)Glc
# How it was run: as §1
# [18] = target: Neu5Ac(a2-3)Gal(b1-4)[Fuc(a1-3)]GlcNAc(b1-3)Gal
# How it was run: as §1
# [19] = target: Neu5Ac(a2-6)Gal(b1-4)GlcNAc(b1-2)Man(a1-3)[GlcNAc(b1-2)Man(b1-4)GlcNAc(b1-2)Man(a1-6)]Man(b1-4)GlcNAc(b1-4)GlcNAc
# How it was run: as §1
# [20] = target: Neu5Ac(a2-6)Gal(b1-4)GlcNAc(b1-2)Man(a1-3)[Neu5Ac(a2-6)Gal(b1-4)GlcNAc(b1-2)Man(a1-6)]Man(b1-4)GlcNAc(b1-4)GlcNAc
# How it was run: as §1
# [21] = target: Neu5Gc(a2-3)Gal(b1-4)GlcNAc
# How it was run: as §1
# [22] = target: Fuc(a1-2)[GalNAc(a1-3)]Gal
# How it was run: as §1
# [23] = target: Gal(a1-3)[Gal(a1-4)]Gal(b1-4)GlcNAc
# How it was run: as §1
# [24] = target: Gal(b1-4)GalNAc(a1-3)[Fuc(a1-2)]Gal(b1-4)GlcNAc
# How it was run: as §1
# [25] = target: Gal3S(b1-4)GlcNAc
# How it was run: as §1
# [26] = target: Gal4S(b1-4)GlcNAc
# How it was run: as §1
# [27] = target: GlcNAc(b1-4)GlcNAc(b1-4)GlcNAc
# How it was run: as §1
# [28] = target: Man(a1-2)Man(a1-6)[Man(a1-3)]Man(a1-6)[Man(a1-2)Man(a1-2)Man(a1-3)]Man(b1-4)GlcNAc(b1-4)GlcNAc
# How it was run: as §1
# [29] = target: Neu5Ac(a2-8)Neu5Ac(a2-3)[GalNAc(b1-4)]Gal(b1-4)Glc
# How it was run: as §1
# [30] = target: Neu5Ac(a2-8)Neu5Ac(a2-8)Neu5Ac(a2-3)Gal(b1-4)Glc
# How it was run: as §1
# [31] = target: Neu5Gc(a2-3)Gal(b1-4)Glc
# How it was run: as §1
Binder,glycan array binding signal (z-score) [1],glycan array binding signal (z-score) [2],glycan array binding signal (z-score) [3],glycan array binding signal (z-score) [4],glycan array binding signal (z-score) [5],glycan array binding signal (z-score) [6],glycan array binding signal (z-score) [7],glycan array binding signal (z-score) [8],glycan array binding signal (z-score) [9],glycan array binding signal (z-score) [10],glycan array binding signal (z-score) [11],glycan array binding signal (z-score) [12],glycan array binding signal (z-score) [13],glycan array binding signal (z-score) [14],glycan array binding signal (z-score) [15],glycan array binding signal (z-score) [16],glycan array binding signal (z-score) [17],glycan array binding signal (z-score) [18],glycan array binding signal (z-score) [19],glycan array binding signal (z-score) [20],glycan array binding signal (z-score) [21],glycan array binding signal (z-score) [22],glycan array binding signal (z-score) [23],glycan array binding signal (z-score) [24],glycan array binding signal (z-score) [25],glycan array binding signal (z-score) [26],glycan array binding signal (z-score) [27],glycan array binding signal (z-score) [28],glycan array binding signal (z-score) [29],glycan array binding signal (z-score) [30],glycan array binding signal (z-score) [31]
B1,0.156,-0.473,-0.262,-0.242,3.89,6.6,6.38,-0.354,-0.163,-0.316,-0.326,4.23,5.59,-0.386,0.116,0.081,-0.127,-0.504,-0.331,-0.321,-0.291,–,–,–,–,–,–,–,–,–,–
B2,0.632,–,–,-0.134,–,–,–,–,–,–,–,–,–,–,–,–,–,–,–,–,–,-0.258,0.491,-0.228,-0.128,1.17,-0.185,-0.06,-0.133,-0.163,-0.148

# From the supplement of paper PMC8728848
